In PubChem BioAssay (Tox21):
Inconclusive results are not listed. The source made the active and inactive calls. Unless noted, calls follow the shape of the dose curve; as a rule, active = well fitted curve in the direction sought with a large enough effect in the repeat runs; inconclusive = weak or mixed curves; inactive = no such curve, though single readings can be large; an effect the other way counts as inactive or inconclusive.

Legend:
[1] = qHTS assay to test for compound auto fluorescence at 460 nm (blue) in HEK293 cell free culture (AID 720681)
Method in brief: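 Blue fluorescence (Ex 405/Em 460 nm, triamterene-equivalent) was read immediately after pin transfer of compound or DMSO into medium (DMEM, 10% FBS) without cells.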

[2] = qHTS assay to test for compound auto fluorescence at 535 nm (green) in HEK293 cell free culture (AID 720682)
Method in brief: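 Cell-free medium (DMEM, 10% FBS) receives compound or DMSO by pintool. Plate read directly at Ex 485/Em 535 nm. Signal converted to fluorescein equivalency.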

[3] = qHTS assay to test for compound auto fluorescence at 590 nm (red) in HEK293 cell free culture (AID 720683)
Method in brief: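 Red-channel autofluorescence of compounds in culture medium (DMEM, 10% FBS), no cells, measured at 540/590 nm. Rose Bengal sodium is the reference fluorophore for equivalence.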

[4] = qHTS assay to test for compound auto fluorescence at 460 nm (blue) in HepG2 cell free culture (AID 720685)
Method in brief: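 Cell-free plates of MEM plus 10% FBS received 23 nL compound or DMSO vehicle; blue-channel (405/460 nm) intensity scored against triamterene as reference fluorophore.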

[5] = qHTS assay to test for compound auto fluorescence at 460 nm (blue) in HepG2 cells (AID 720687)
Method in brief: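 Blue-channel autofluorescence (Ex/Em 405/460 nm, triamterene-equivalent) was measured after 1 hr compound exposure at 37 C, 5% CO2. Cells were HepG2, plated overnight at 37 C in MEM plus 10% FBS.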

[6] = target: Glucocorticoid receptor (Homo sapiens) (UniProt P04150); experiment: qHTS assay to identify small molecule agonists of the glucocorticoid receptor (GR) signaling pathway (AID 720691; active = well fitted activation curve with a large enough effect in the signal ratio in the repeat runs, not every such curve was filed as active; the % refers to the signal ratio)
Method in brief: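 Compounds in DMSO, alongside positive controls, were added to GR-bla HeLa reporter cells and incubated 18 h at 37 C; GRE-driven beta-lactamase was detected by fluorescence after 2 h with FRET substrate at room temperature.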

[7] = qHTS assay for identifying genotoxic compounds that show differential cytotoxicity against isogenic chicken DT40 cell lines with known DNA damage response pathways - wild type cell line (AID 743012); also: nearly all actives have a fitted effect of over 60% in size
Method in brief: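 Viability of DNA repair-proficient chicken DT40 cells was assessed by CellTiter-Glo luminescence following 40 h compound exposure at 37 C/5% CO2.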

[8] = qHTS assay for identifying genotoxic compounds that show differential cytotoxicity against isogenic chicken DT40 cell lines with known DNA damage response pathways - Rev3 mutant cell line (AID 743014); also: nearly all actives have a fitted effect of over 55% in size
[9] = qHTS assay for identifying genotoxic compounds that show differential cytotoxicity against isogenic chicken DT40 cell lines with known DNA damage response pathways - Rad54/Ku70 mutant cell line (AID 743015); also: nearly all actives have a fitted effect of over 60% in size
[10] = qHTS assay to identify small molecule antagonists of the androgen receptor (AR) signaling pathway - cell viability counter screen (AID 743033; also: nearly all actives have a fitted effect of over 45% in size)
[11] = qHTS assay to identify small molecule antagonists of the androgen receptor (AR) signaling pathway using the MDA cell line - cell viability counter screen (AID 743041; also: nearly all actives have a fitted effect of over 45% in size)
Method in brief: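 Using the breast carcinoma line MDA-kb2 AR-luc, test chemicals were co-incubated with R1881 for 16 h; CellTiter-Fluor reagent, added at 15.5 h, provided a fluorescence measure of live cells.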

[12] = qHTS assay to test for compound auto fluorescence at 590 nm (red) in HepG2 cell free culture (AID 720684)
Method in brief: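 No cells present: MEM + 10% FBS only. Compound pinned in, red label read (540/590 nm). Activity = fluorescence equivalent to Rose Bengal sodium.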

[13] = qHTS assay to identify small molecule antagonists of the glucocorticoid receptor (GR) signaling pathway - cell viability counter screen (AID 720693); also: nearly all actives have a fitted effect of over 55% in size
[14] = qHTS assay to test for compound auto fluorescence at 535 nm (green) in HepG2 cell free culture (AID 720686)
[15] = target: Glucocorticoid receptor (Homo sapiens) (UniProt P04150); experiment: qHTS assay to identify small molecule antagonists of the glucocorticoid receptor (GR) signaling pathway (AID 720692; active = well fitted inhibition curve with a large enough effect in the signal ratio in the repeat runs, not every such curve was filed as active; the % refers to the signal ratio)
Method in brief: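 In a 1536-well cell format, compounds were added 4 h after seeding GR-bla HeLa cells, together with dexamethasone at 5 nM final; reporter activity was measured by FRET-substrate fluorescence following 18 h at 37 C.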

[16] = target: Androgen receptor (Homo sapiens) (UniProt P10275); experiment: qHTS assay to identify small molecule antagonists of the androgen receptor (AR) signaling pathway (AID 743035; active = well fitted inhibition curve with a large enough effect in the signal ratio in the repeat runs, not every such curve was filed as active; the % refers to the signal ratio)
Method in brief: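 Reporter HEK293 cells were exposed to compounds and R1881 overnight (16 h, 37C); beta-lactamase activity was then quantified by FRET fluorescence.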

[17] = target: Androgen receptor (Homo sapiens) (UniProt P10275); experiment: qHTS assay to identify small molecule agonists of the androgen receptor (AR) signaling pathway (AID 743036; active = well fitted activation curve with a large enough effect in the signal ratio in the repeat runs, with a control signal flat, not every such curve was filed as active; the % refers to the signal ratio)
Method in brief: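 AR-bla HEK293 cells, 2,000/well; 4 h preincubation 37C/5% CO2; compound (DMSO) 16 h at 37C; LiveBLAzer B/G FRET substrate 2 h RT; fluorescence intensity read-out.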

[18] = target: Androgen receptor (Homo sapiens) (UniProt P10275); experiment: qHTS assay to identify small molecule agonists of the androgen receptor (AR) signaling pathway using the MDA cell line (AID 743040; also: nearly all actives have a fitted effect of over 20% in size)
Method in brief: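 Stable MMTV-luciferase reporter in MDA-kb2 cells; note the promoter carries GR as well as AR response elements. 16 h compound treatment, 37C, 0% CO2; ONE-Glo luminescence endpoint.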

[19] = target: Androgen receptor (Homo sapiens) (UniProt P10275); experiment: qHTS assay to identify small molecule antagonists of the androgen receptor (AR) signaling pathway using the MDA cell line (AID 743042; also: nearly all actives have a fitted effect of over 55% in size)
Method in brief: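 Antagonist mode: compounds plus R1881 agonist added to MDA-kb2 AR-luc cells, incubated 16 h at 37C. Luciferase reporter luminescence quantified, with multiplexed CellTiter-Fluor readout for cell viability.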
% is scaled to controls: 0 for no effect and ±100 for the full control effect.

Androgen receptor (Homo sapiens), sequence (P10275 whole entry, looked up): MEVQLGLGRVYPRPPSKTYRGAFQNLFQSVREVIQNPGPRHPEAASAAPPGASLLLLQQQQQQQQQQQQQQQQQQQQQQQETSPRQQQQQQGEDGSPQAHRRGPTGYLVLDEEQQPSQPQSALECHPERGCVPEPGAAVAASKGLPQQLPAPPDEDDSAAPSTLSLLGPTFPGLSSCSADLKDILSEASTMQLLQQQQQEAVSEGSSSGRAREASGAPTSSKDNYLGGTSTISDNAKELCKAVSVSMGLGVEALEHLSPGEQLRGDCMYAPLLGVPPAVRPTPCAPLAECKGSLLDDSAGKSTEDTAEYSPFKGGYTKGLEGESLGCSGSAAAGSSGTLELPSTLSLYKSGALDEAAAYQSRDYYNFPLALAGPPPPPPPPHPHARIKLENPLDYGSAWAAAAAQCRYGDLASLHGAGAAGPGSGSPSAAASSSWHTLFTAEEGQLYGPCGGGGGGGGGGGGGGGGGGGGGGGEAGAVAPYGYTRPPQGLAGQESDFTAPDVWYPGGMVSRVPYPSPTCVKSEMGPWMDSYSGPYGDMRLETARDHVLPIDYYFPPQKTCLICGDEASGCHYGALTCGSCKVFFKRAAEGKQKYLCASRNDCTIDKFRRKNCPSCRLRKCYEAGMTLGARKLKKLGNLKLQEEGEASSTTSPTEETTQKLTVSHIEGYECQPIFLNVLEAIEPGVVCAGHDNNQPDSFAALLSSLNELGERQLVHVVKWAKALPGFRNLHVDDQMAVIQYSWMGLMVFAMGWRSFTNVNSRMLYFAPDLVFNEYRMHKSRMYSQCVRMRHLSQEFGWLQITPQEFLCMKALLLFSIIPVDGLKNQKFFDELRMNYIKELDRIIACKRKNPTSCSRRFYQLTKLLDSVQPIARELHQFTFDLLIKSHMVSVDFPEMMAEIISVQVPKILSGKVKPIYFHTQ
Glucocorticoid receptor (Homo sapiens), sequence (P04150 whole entry, looked up): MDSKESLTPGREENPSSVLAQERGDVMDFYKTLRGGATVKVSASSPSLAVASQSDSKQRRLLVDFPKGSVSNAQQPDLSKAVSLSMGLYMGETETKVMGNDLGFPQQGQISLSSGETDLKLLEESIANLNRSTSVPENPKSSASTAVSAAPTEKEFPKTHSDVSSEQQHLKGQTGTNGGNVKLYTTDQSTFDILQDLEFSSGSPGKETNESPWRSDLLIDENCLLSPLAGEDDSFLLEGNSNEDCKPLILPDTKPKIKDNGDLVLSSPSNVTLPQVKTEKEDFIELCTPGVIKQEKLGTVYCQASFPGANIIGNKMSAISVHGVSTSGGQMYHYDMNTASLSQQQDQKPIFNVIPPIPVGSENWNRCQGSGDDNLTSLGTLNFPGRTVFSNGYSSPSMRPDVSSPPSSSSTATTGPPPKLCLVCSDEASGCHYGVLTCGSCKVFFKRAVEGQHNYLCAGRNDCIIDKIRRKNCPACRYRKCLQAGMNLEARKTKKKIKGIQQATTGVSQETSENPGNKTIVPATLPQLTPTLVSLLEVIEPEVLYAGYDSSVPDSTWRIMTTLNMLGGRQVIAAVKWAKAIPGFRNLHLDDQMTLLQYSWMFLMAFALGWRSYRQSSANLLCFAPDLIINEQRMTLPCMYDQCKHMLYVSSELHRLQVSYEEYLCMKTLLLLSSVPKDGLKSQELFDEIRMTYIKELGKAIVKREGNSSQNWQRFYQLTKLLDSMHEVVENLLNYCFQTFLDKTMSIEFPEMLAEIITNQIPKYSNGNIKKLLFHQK

COC(=O)CCCC(=O)O
inactive: Potency [1] | outcome [2] | outcome [3] | Potency [4] | Potency [5] | Potency [6] | Potency [7] | Potency [8] | Potency [9] | outcome [10] | Potency [11]

CCCC(C)C(=O)O (centres undefined)
inactive: Potency [1] | outcome [2] | outcome [3] | outcome [12] | Potency [4] | Potency [5] | outcome [13] | Potency [7] | Potency [8] | Potency [9] | outcome [10] | Potency [11]

CCN1CCCC(OC(=O)C(c2ccccc2)c2ccccc2)C1 (centres undefined)
inactive: fluorescence, % of fluorescent control [1] 0.0253% [at 18.6 µM] | activity change [2] 0.0002% [at 18.6 µM] | fluorescence, % of fluorescent control [3] 0.138% [at 18.6 µM] | fluorescence, % of fluorescent control [4] -0.0343% [at 18.6 µM] | fluorescence, % of fluorescein control [14] 0.088% [at 18.6 µM] | fluorescence, % of fluorescent control [5] 0.0078% [at 18.6 µM] | Potency [6] | outcome [13] | outcome [10] | Potency [11]

CC(=O)c1ccc(C)cc1
inactive: Potency [1] | outcome [2] | outcome [3] | outcome [12] | Potency [4] | outcome [14] | Potency [5] | Potency [6] | outcome [13] | Potency [7] | Potency [8] | Potency [9] | outcome [10] | Potency [11]

CCC(=O)Nc1cccc(N)c1
inactive: Potency [1] | outcome [2] | outcome [3] | outcome [12] | Potency [4] | outcome [14] | Potency [5] | Potency [6] | Potency [15] | outcome [13] | Potency [7] | Potency [8] | Potency [9] | outcome [10] | Potency [11]

CC(C)(C)N(CCO)CCO
inactive: Potency [1] | outcome [2] | outcome [3] | outcome [12] | Potency [4] | Potency [5] | Potency [6] | Potency [15] | outcome [13] | Potency [7] | Potency [8] | Potency [9] | outcome [10] | Potency [11]

NC(=S)Nc1cccc2ccccc12
inactive: fluorescence, % of fluorescent control [1] -0.0083% [at 3.72 µM] | activity change [2] 0.0539% [at 3.72 µM] | fluorescence, % of fluorescent control [3] -0.0289% [at 3.72 µM] | fluorescence, % of Rose Bengal [12] -0.172% [at 3.72 µM] | fluorescence, % of fluorescent control [4] 0.0279% [at 3.72 µM] | fluorescence, % of fluorescein control [14] 0.006% [at 3.72 µM] | fluorescence, % of fluorescent control [5] -0.0944% [at 3.72 µM] | activation [6] -4.91% [at 6.9 µM] | activity change, negative = inhibition [15] -3.43% [at 7.04 µM] | activity change, negative = cytotoxicity [7] 28.7% [at 8.52 µM] | activity, negative = cytotoxicity [8] -8.62% [at 8.53 µM] | activity change, negative = cytotoxicity [10] 0.303% [at 7.04 µM] | viability change, negative = cytotoxic [11] -0.0936% [at 8.47 µM]

COc1ccc(N=[N+]([O-])c2ccc(OC)cc2)cc1
inactive: Potency [1] | outcome [2] | outcome [3] | outcome [12] | Potency [4] | outcome [14] | Potency [5] | Potency [6] | outcome [13] | Potency [7] | Potency [8] | Potency [9] | outcome [10] | Potency [11]

CNc1ncnc2nc[nH]c12
inactive: Potency [1] | outcome [2] | outcome [3] | outcome [12] | Potency [4] | Potency [5] | outcome [13] | Potency [7] | Potency [8] | Potency [9] | outcome [10] | Potency [11]

CCOC(=O)Cn1c(=O)sc2cccc(Cl)c21
inactive: Potency [1] | outcome [2] | outcome [3] | outcome [12] | Potency [4] | Potency [5] | Potency [6] | outcome [13] | Potency [9] | outcome [10] | Potency [11]

CCC(C(=O)NC(N)=O)c1ccccc1 (centres undefined)
inactive: Potency [1] | outcome [2] | outcome [3] | Potency [4] | outcome [14] | Potency [5] | Potency [6] | Potency [15] | outcome [13] | Potency [7] | Potency [8] | outcome [10] | Potency [11]

CN(C)CCn1nnnc1SCC1=C(C(=O)O)N2C(=O)[C@@H](NC(=O)Cc3csc(N)n3)[C@H]2SC1
inactive: fluorescence, % of fluorescent control [1] 0.443% [at 18.6 µM] | activity change [2] 0.0595% [at 18.6 µM] | fluorescence, % of fluorescent control [3] 0.0008% [at 18.6 µM] | fluorescence, % of fluorescent control [4] 0.31% [at 18.6 µM] | fluorescence, % of fluorescent control [5] 0.222% [at 18.6 µM] | Potency [6] | Potency [15] | outcome [13] | Potency [7] | Potency [8] | Potency [9] | outcome [10] | Potency [16] | outcome [17] | Potency [18] | Potency [11] | outcome [19]

CCN1CCN(c2cc3c(cc2F)c(=O)c(C(=O)O)cn3C2CC2)CC1
inactive: Potency [1] | outcome [2] | outcome [3] | outcome [12] | Potency [4] | Potency [5] | Potency [6] | Potency [15] | outcome [13] | Potency [7] | Potency [8] | outcome [10] | Potency [16] | outcome [17] | Potency [18] | Potency [11] | outcome [19]

Nc1cc(C(Cl)=C(Cl)Cl)c(S(N)(=O)=O)cc1S(N)(=O)=O
inactive: Potency [1] | outcome [2] | outcome [3] | outcome [12] | Potency [4] | Potency [5] | Potency [6] | Potency [15] | outcome [13] | Potency [7] | Potency [8] | Potency [9] | outcome [10] | Potency [11]

CCCC(C)CO (centres undefined)
inactive: Potency [1] | outcome [2] | outcome [3] | outcome [12] | Potency [4] | outcome [14] | Potency [5] | Potency [6] | Potency [15] | outcome [13] | Potency [7] | Potency [8] | outcome [10] | Potency [16] | outcome [17] | Potency [11] | outcome [19]
